According to PubChem BioAssay (NCATS):
Activity calls are given as the source filed them. Calls come from the whole dose curve.

Experiment: Cell Proliferation Assay Versus the ED40515 IL2 Dependent ATL cell lines (AID 1053195)
Conditions: ED40515 IL2-dependent ATL cells
Text: Adult T-cell leukemia (ATL) develops in individuals infected with human T-cell lymphotropic virus-1 (HTLV-1). Clinically, ATL is subclassified into four subtypes: smoldering, chronic, lymphomatous, and acute. Two autocrine loops (IL-2/IL-2Ralpha and IL-15/IL-15Ralpha) and one paracrine stimulation loop that involves IL-9 expression by ATL cells and IL-9Ralpha expression on monocytes are required to maintain viability and proliferation in the smoldering and chronic forms of the disease. These assays examined the differential response profiles for the MIPE library of approved and investigational drugs versus an IL2 dependent and independent matched ATL cell line, with the current submission examining the differential response profiles for drugs on an IL2 dependent matched ATL cell line.
Plate log growing ED40515 +IL2 cells: 1000cells/ well in 5uL phenol red free RPMI +5% FBS +1x p/s, Glutamine using 1536 well white griener tissue culture plates and multidrop cassette acoustic dispensing Columns 1 and 3 DMSO Columns 2 and 4, 9.2 uM Bortezomib Incubate 48 hours for celltiter glo 37C with 5%CO2 and 95% humidity with low evaporation lids Dispense 3 uL per well of cell titer glo with multidrop Incubate for 15 minutes at RT Read on VL/2 using Luminesence Wheel (Filter A)

| Compound | Potency |
| --- | --- |
| COCC(=O)NCC=Cc1ccc2ncnc(Nc3ccc(Oc4ccc(C)nc4)c(C)c3)c2c1 | 4.69 µM (active) |
| CC(C)(Sc1ccc(CCN(CCCCC2CCCCC2)C(=O)NC2CCCCC2)cc1)C(=O)O | 18.7 µM (active) |
| O=C(O)c1ccc(-c2c[nH]c3ccc(-c4ccccc4)cc23)cc1C1CCCC1 | 5.26 µM (active) |
| Nc1ncnc2nc(-c3ccc(N4CCOCC4)nc3)cc(-c3cccc(Br)c3)c12 | 14.8 µM (active) |
| COc1ccc(-c2oc3cc(OC)ccc3c2C(=O)c2ccc(C#N)cc2)cc1 | 20.9 µM (active) |
| COc1c(Cl)cc2c([nH]c3cnccc32)c1NC(=O)c1cccnc1C | 33.2 µM (active) |
| CC1(C)SCCN(S(=O)(=O)c2ccc(OCC#CCO)cc2)[C@@H]1C(=O)NO | 23.5 µM (active) |
| CN[C@@H](C)C(=O)N[C@H]1CCCC[C@H]2CC[C@@H](C(=O)N[C@@H](c3ccccc3)c3cn(CCCCc4ccc(CCCCn5cc([C@@H](NC(=O)[C@@H]6CC[C@@H]7CCCC[C@H](NC(=O)[C@H](C)NC)C(=O)N76)c6ccccc6)nn5)cc4)nn3)N2C1=O | 23.5 µM (active) |
| Cc1ccnc(NS(=O)(=O)c2ccc(NC(=O)Nc3ccc(S(=O)(=O)Nc4nccc(C)n4)cc3)cc2)n1 | 23.5 µM (active) |
| CCCS(=O)(=O)Nc1ccc(F)c(C(=O)c2c[nH]c3ncc(Cl)cc23)c1F | 16.6 µM (active) |
| NC(=O)c1ccc(-c2nc(-c3ccc4c(c3)OCO4)c(-c3ccccn3)[nH]2)cc1 | 37.2 µM (active) |
| NC(=O)c1ccc(I)c([N+](=O)[O-])c1 | 37.2 µM (active) |
| COc1ccccc1[C@H](c1cccc2ccccc12)[C@@](C)(C#N)C(=O)N1CCC(c2cccc(C(F)(F)F)c2)CC1 | 2.64 µM (active) |
| CC(C)(N)C(=O)N[C@H](COCc1ccccc1)C(=O)N1CCC2(CC1)CN(S(C)(=O)=O)c1ccccc12 | 11.8 µM (active) |
| O=S(=O)(N=Cc1c(O)ccc2ccccc12)c1cccs1 | 20.9 µM (active) |
| CCn1c(-c2nonc2N)nc2cnc(Oc3cccc(NC(=O)c4ccc(OCCN5CCOCC5)cc4)c3)cc21 | 0.59 µM (active) |
| CCc1ccc(CCOc2ccc(CC3SC(=O)NC3=O)cc2)nc1 (stereo not given) | 16.6 µM (active) |
| CC[C@@H](C)[C@H](NC(=O)[C@H](CC1CCCCC1)NC(=O)c1ccno1)C(=O)N1CCC2(CCc3ccccc32)CC1 | 2.64 µM (active) |
| OC[C@H](Cc1ccccc1)Nc1nc(Oc2ccc3c(c2)CCC3)nc2c1ncn2Cc1ccc(-c2ccccc2)cc1 | 13.2 µM (active) |
| CC1(C)Cc2c(-c3ccccc3)c(-c3ccc(Cl)cc3)c(CC(=O)O)n2C1 | 5.26 µM (active) |

| Compound | Potency |
| --- | --- |
| CCOc1ccc(Cc2cc([C@@H]3O[C@H](CO)[C@@H](O)[C@H](O)[C@@H]3O)ccc2Cl)cc1 | 4.69 µM (active) |
| CC(C)c1onc(-c2c(Cl)cccc2Cl)c1COc1ccc(/C=C/c2cccc(C(=O)O)c2)c(Cl)c1 | 20.9 µM (active) |
| Cn1cc(-c2ccc3nnc(C(F)(F)c4ccc5ncccc5c4)n3n2)cn1 | 7.43 µM (active) |
| COc1cc(Nc2ncc3c(n2)-c2ccc(Cl)cc2C(c2c(F)cccc2OC)=NC3)ccc1C(=O)O | 0.0066 µM (active) |
| COc1nc(-c2ccc3c(c2)OCO3)n(-c2ccc(NC(=O)CSc3ccccc3)cc2)n1 | 20.9 µM (active) |
| COc1ccc(-c2c(-c3ccc(O)cc3O)n[nH]c2C)cc1 | 2.09 µM (active) |
| Cc1csc(NC(=O)c2sc3nc4c(c(C(F)(F)F)c3c2N)CCC4)n1 | 18.7 µM (active) |
| CCC(C)(C)C(=O)O[C@H]1C[C@@H](C)C=C2C=C[C@H](C)[C@H](CC[C@@H]3C[C@@H](O)CC(=O)O3)[C@H]21 | 3.17 µM (active) |
| C[C@H](NC(=O)Cc1cc(F)cc(F)c1)C(=O)N[C@@H]1C(=O)N(C)c2ccccc2-c2ccccc21 | 20.9 µM (active) |
| O=C(OCC#CCSc1nnc(-c2ccc3ccccc3c2)o1)c1cc2ccccc2s1 | 11.8 µM (active) |
| CCOC(=O)C1=C[C@@]2(CC)CCCN3CCc4c(n1c1ccccc41)[C@H]32 | 9.5 µM (active) |
| CN(C)C(=O)c1ccc(S(=O)(=O)c2ccc(NC(=O)[C@@](C)(O)C(F)(F)F)c(Cl)c2)cc1 | 0.332 µM (active) |
| Cc1cnc(Nc2ccc(OCCN3CCCC3)cc2)nc1Nc1cccc(S(=O)(=O)NC(C)(C)C)c1 | 20.9 µM (active) |
| Cc1ccc(-n2nc(C(C)(C)C)cc2NC(=O)Nc2ccc(OCCN3CCOCC3)c3ccccc23)cc1 | 26.4 µM (active) |
| O=C(O)CCc1ccc(NCc2cccc(Oc3ccccc3)c2)cc1 | 0.0833 µM (active) |
| CCc1cncnc1N1CCN(Cc2nc3ccc(C(F)(F)F)cc3[nH]2)CC1 | 1.18 µM (active) |
| CS(=O)(=O)c1ccc(C(=O)Nc2ccc(Cl)c(-c3ccccn3)c2)c(Cl)c1 | 13.2 µM (active) |
| Cc1n[nH]c(C)c1Cc1sc2c(c1C(=O)N1C[C@H](O)CO1)c(=O)n(C)c(=O)n2CC(C)C | 0.0019 µM (active) |
| CCN(CC)CCCC(C)Nc1nc(C)cc(Nc2ccc3nc(C)cc(N)c3c2)n1 (stereo not given) | 18.7 µM (active) |
| O=C(Nc1ccc(F)c(C(F)(F)F)c1)Nc1nnc(-c2ccncc2)s1 | 0.935 µM (active) |
